Assay results as given in PubChem BioAssay AID686979 (National Center for Advancing Translational Sciences (NCATS), 2013).
In all, about 420,000 compounds went through this assay and about 50,000 (12%) were called active. A call without a number means that no potency is given here. Another 26% or so got no clear call; they are omitted. The call rests on the fitted dose curve; in most records, active means well fitted inhibition curve with a large enough effect; inconclusive means small, poorly fitted or top-dose-only effect; inactive means flat fitted curve, though single readings scatter. This excerpt belongs to a sample that is enriched for actives.

Test: qHTS for Inhibitors of human tyrosyl-DNA phosphodiesterase 1 (TDP1): qHTS in cells in presence of CPT; further: nearly all actives have a fitted effect of over 55% in size
Settings: chicken DT40 Tdp1-/-;hTDP1 cells + 20 nM CPT, ATP luminescence, 48 h; series mostly up to 46.2 µM
Summary of the method: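 Chicken DT40 Tdp1-/- cells stably complemented with human TDP1 were seeded at 400 cells/well in medium containing 20 nM camptothecin, exposed to pin-transferred compounds, and grown at 37 °C for at least 48 hr. Viability was read as ATP luminescence.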
Potency means the concentration at half of the fitted maximal effect.

| SMILES | Potency | activity change, negative = growth inhibition |
| --- | --- | --- |
| CCCCc1nn2c(=O)cc(COC(=O)c3ccc(NC(=O)c4ccccc4C)cc3)nc2s1 | 20.6 µM (active) | – |
| O=C(NCc1cccc(CNC(=O)Nc2cccc(O)c2)c1)Nc1cccc(O)c1 | inactive | – |
| CCOc1ccc(OCC(=O)OC(C)C(=O)NC2CCCCC2C)cc1 (stereo not drawn) | inactive | – |
| CCN(Cc1ccccc1)S(=O)(=O)c1cc2c3c(c1)CCN3C(=O)CC2 | inactive | – |
| CCOc1ccc(CCNC(=O)COC(=O)c2ccc(F)c(S(=O)(=O)N3CCOCC3)c2)cc1OCC | inactive | – |
| CCOc1ccc(C(=O)Nc2ccc(CN3CCOCC3)cc2)cc1Cl | inactive | – |
| Cc1cccc(-c2noc(-c3ccc(F)cc3)n2)c1 | inactive | – |
| Clc1ccc(Cl)c(Oc2ccc(Oc3nc(Cl)ccc3Cl)cc2)n1 | inactive | – |
| COc1ccc(Cl)cc1NC(=O)CN(C)C(=O)c1ccc2n[nH]nc2c1 | inactive | – |
| CC(=O)c1c(C)c[nH]c1C | 23.1 µM (active) | – |
| O=S(=O)(c1ccc(F)cc1)n1ccc(-c2cnc(-c3ccccc3)s2)n1 | inactive | – |
| CCOC(=O)c1nn(-c2ccccc2F)c2nc(Nc3ccccc3)cc(=O)n12 | inactive | – |
| COC1=CC(=O)OC(c2ccc(OC)cc2)C1 (stereo not drawn) | inactive | – |
| CCOC(=O)C1=CCC2C(=O)N(Cc3ccccc3)C(=O)C12 (stereo not drawn) | inactive | – |
| Clc1cc(NC2CCCCC2)ncn1 | inactive | – |
| CCCCC/C=C\C/C=C\CCCCCCCCCC(=O)O | – | -5.48% [at 4.12 µM] (inactive) |
| NC(=O)c1c(NC(=O)c2ccccc2)sc2c1CCCC2 | inactive | – |
| COc1cccc(C(=O)NNC(=O)/C=C/c2ccccc2)c1 | inactive | – |
| O=C(NCc1ccco1)c1ccc(CS(=O)(=O)Cc2ccc(F)cc2)o1 | inactive | – |
| Cc1ccc(S(=O)(=O)N2CCC(Oc3ccc(-n4cnnn4)cc3)CC2)cc1 | inactive | – |
| CN(C)c1ccc(/C=C/C(=O)c2ccc(C(C)(C)C)cc2)cc1[N+](=O)[O-] | 23.1 µM (active) | – |
| CC(=O)N1CCc2cc(Br)cc(S(=O)(=O)CCC(=O)NCCc3ccc(Cl)cc3)c21 | inactive | – |
| CCOC(=O)C1CCN(S(=O)(=O)c2cc(F)ccc2OC)CC1 | inactive | – |
| COC(=O)[C@]12CCCCC=C1N(Cc1ccccc1)C(=O)[C@H](CC(=O)NCc1ccc(C)o1)C2 | inactive | – |
| COc1cccc(/C=C/c2ccc3ccccc3n2)c1OC(C)=O | inactive | – |
| Cc1[nH]c(C)c(S(=O)(=O)N2CCC(C)CC2)c1C(=O)N1CCCC1 | inactive | – |
| CC(=O)N1CC[n+]2c(-c3ccc([N+](=O)[O-])cc3)csc21 | 18.4 µM (active) | – |
| N=C1C(c2nc3ccccc3s2)=C(O)CN1NC(=O)c1ccc([N+](=O)[O-])cc1 | 20.6 µM (active) | – |
